# Compound activity (PubChem BioAssay)
# Hsp90 block: displaces geldanamycin probe from tumor Hsp90; NCI-N417 lysate Hsp90, Cy3B-geldanamycin FP displacement; P07900; inhibition, % at 30 µM; actives 0.35% (n = 64,000);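 active = inhibition above 50%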
# BAP1 inh: human BAP1 deubiquitinase inhibition; AID 436; recombinant BAP1, Ub-AMC hydrolysis fluorescence kinetic; active compounds read low; calls only at 20 µM; actives 0.48% (n = 72,000);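 active = activity remaining at or below 50% of control, provided the compound also passes the data quality filters; inactive = the rest, including low values that fail the filters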
# Cdc25B inh: human M-phase inducer phosphatase 2 inhibition. P30305. recombinant Cdc25B, OMFP fluorescence Ex485/Em525. inhibition, %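 (compounds tested at 10 µM final in the well)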. actives 0.1% (n = 65,000); in the data active = inhibition above about 50%
# MKP-1 inh: human dual specificity phosphatase 1 inhibition; inhibition, %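 (compounds tested at a single concentration somewhere between 10 and 100 µM)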; recombinant MKP-1, OMFP hydrolysis fluorescence; actives 0.15% (n = 65,000);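 active = inhibition above about 50%, limit read from the data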
# Target sequence (P28562 whole entry, looked up): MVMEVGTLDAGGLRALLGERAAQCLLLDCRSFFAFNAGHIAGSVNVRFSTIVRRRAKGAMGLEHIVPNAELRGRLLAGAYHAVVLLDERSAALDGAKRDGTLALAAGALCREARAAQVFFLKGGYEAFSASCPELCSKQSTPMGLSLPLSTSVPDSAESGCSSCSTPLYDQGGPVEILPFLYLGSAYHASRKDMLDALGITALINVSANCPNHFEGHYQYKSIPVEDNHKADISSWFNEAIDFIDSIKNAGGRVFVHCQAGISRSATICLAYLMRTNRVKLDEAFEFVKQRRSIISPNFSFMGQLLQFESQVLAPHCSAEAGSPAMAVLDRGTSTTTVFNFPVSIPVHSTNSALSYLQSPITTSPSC
# Numbers stand for hits; - = inactive; . = no result shown; + = active, no number. This is a sample that favours compounds with a hit; in the whole collection about 1% have one here.
SMILES,Hsp90 block,BAP1 inh,Cdc25B inh,MKP-1 inh
Cn1c(=O)[nH]c(=O)c2c1nc(SCCO)n2CCc1ccccc1,.,-,.,.
Cc1cccc(NC(=O)c2c(O)c3cccc4c3n(c2=O)CCC4)n1,50,-,-,-
CCOC(=O)CSc1nc2cc(C)ccc2cc1C#N,-,-,-,-
Cc1nnc(SCCn2c(N3CC(C)CC(C)C3)nc3c2c(=O)n(C)c(=O)n3C)s1 (centres undefined),68,-,-,-
COc1cc(/C=C(\C#N)C(=O)c2ccc(O)c(O)c2)cc(I)c1O,73,-,.,.
O=C(O)c1ccc2c3c(ncnc13)-c1ccccc1C2=O,90,-,-,-
O=C1c2ccccc2C(Nc2cccnc2)N1Cc1ccc2c(c1)OCO2 (centres undefined),-,-,-,-
C[C@@H](NC(=O)/C(C#N)=C/c1ccc(O)c(O)c1)c1ccccc1,77,-,.,.
O=C(COc1ccccc1)N1CCN(S(=O)(=O)c2cccs2)CC1,.,.,61,-
CCOC(=O)c1c(C)oc2c1c(C=NCC1CCCO1)c(O)c1ccccc12 (centres undefined),64,-,-,-
O=C1CC(N2CCN(CCc3ccccn3)CC2)C(=O)N1c1ccc(Cl)cc1 (centres undefined),-,-,59,-
CCOc1cc(C2C(C#N)=C(N)Oc3n[nH]c(-c4ccccc4)c32)ccc1O (centres undefined),-,-,65,-
CC(=O)[C@]1(O)Cc2c(O)c3c(c(O)c2[C@@H](O[C@H]2C[C@H](N)[C@H](O)[C@H](C)O2)C1)C(=O)c1ccccc1C3=O,156,-,.,.
O=C(Nc1ccc(O)c(-c2nc3ccccc3o2)c1)c1ccccc1Cl,.,-,.,.
CC(NC(=O)CC(O)(C(F)(F)F)C(F)(F)F)c1ccccc1 (centres undefined),-,-,-,-
COc1ccc(NCc2cc3cc(OC)ccc3[nH]c2=O)cc1,88,-,-,-
N#CC1=C(N)Oc2n[nH]c(-c3ccccc3)c2C1c1cccnc1 (centres undefined),-,-,-,-
COc1cccc2c1C(=O)c1c(O)c3c(c(O)c1C2=O)C[C@@](O)(C(C)=O)C[C@@H]3O[C@H]1C[C@H](N)[C@H](O)[C@H](C)O1,80,-,-,-
O=C(c1n[nH]c(=O)c2ccccc12)N1CCN(C2c3ccccc3-c3ccccc32)CC1,90,-,-,52
CCOc1ccc(S(=O)(=O)Nc2cc(Sc3ncn[nH]3)c3oc(=O)sc3c2)cc1,54,-,-,-
COc1ccc(-c2csc(NC(=O)c3ccc(S(=O)(=O)N4CCc5ccccc54)cc3)n2)cc1,.,-,.,.
O=C1Nc2ccc(I)cc2/C1=C/c1cc(Br)c(O)c(Br)c1,-,+,.,.
Cc1ccc(OCC(=O)Nc2ccccc2C)cc1C,.,-,.,.
O=C(Nc1ccccn1)c1ccc2ccccc2n1,-,-,70,-
CCn1c(CSc2nccn2C)nc2cc(C(=O)O)ccc21,89,-,-,-
SMILES,Hsp90 block,BAP1 inh,Cdc25B inh,MKP-1 inh
O=C(CSc1nnc(-c2ccc(F)cc2)o1)Nc1ccc(S(=O)(=O)N2CCCC2)cc1,-,-,-,-
COCc1cc(C)nc(SCC(=O)c2ccc(O)c(O)c2)c1C#N,-,-,-,-
CCOc1ccc(S(=O)(=O)Nc2ccc3c(c2)OCO3)c2cccnc12,54,-,-,-
O=C(Cn1cnc2ccccc2c1=O)NCCC(=O)Nc1ccc2c(c1)OCCO2,86,-,-,-
O=C(c1nn2c(c1Cl)NC(c1cccs1)CC2C(F)(F)F)N1CCN(C(c2ccccc2)c2ccccc2)CC1 (centres undefined),.,-,.,.
N#C/C(=C\c1ccc(O)c(O)c1)C(=O)Nc1ccccc1,83,-,.,.
Cc1nc2c(C)cccn2c1/C(O)=C1\C(=O)C(=O)N(CCN(C)C)C1c1ccncc1 (centres undefined),-,-,56,-
N#C/C(=C\c1ccc(O)c(O)c1)C(=O)NCCCNC(=O)/C(C#N)=C/c1ccc(O)c(O)c1,81,-,.,.
CCOC(=O)c1c(C)oc2c1c(C=NCc1ccccn1)c(O)c1ccccc12,-,-,-,-
CCOC(=O)Cc1csc(SCn2nnc3ccccc3c2=O)n1,.,.,-,-
Cc1ccc(S(=O)(=O)N2CCC(C(=O)OC(C)C(=O)NCc3ccc4c(c3)OCO4)CC2)cc1 (centres undefined),-,-,-,-
Oc1ccc(-c2nc(-c3ccc(O)c(O)c3)cs2)cc1,99,-,-,-
C[C@H](NC(=O)/C(C#N)=C/c1ccc(O)c(O)c1)c1ccccc1,75,-,.,.
Cc1ccccc1OCC(O)Cn1c(NCCN(C)C)nc2c1c(=O)n(C)c(=O)n2C (centres undefined),92,-,-,-
O=C(c1sc2ccccc2c1Cl)N(Cc1ccco1)C1CCS(=O)(=O)C1 (centres undefined),54,-,-,-
Cc1cc(=O)[nH]c(SCCOc2ccccc2)n1,.,-,.,.
CCOc1ccccc1Oc1coc2cc(OC(=O)c3ccco3)ccc2c1=O,-,-,-,-
CCC(=O)Nc1cccc(-c2csc(-c3ccccc3)n2)c1,.,-,.,.
O=C(NCc1cccs1)C1CCN(c2nc3ccccc3o2)CC1,-,-,-,-
Cc1cnc(NC(=O)c2c(O)c3cccc4c3n(c2=O)CCC4)s1,-,-,-,-
CCOC(=O)NC1(NCc2ccccc2)Oc2ccccc2O1,51,-,-,-
Cn1c(C(=O)N2CCc3ccccc32)cc2c(=O)n3ccccc3nc21,-,-,-,-
Cc1ccc(N/C(=N\c2nc(C)cc(C)n2)NC(=O)c2ccccc2)c(C)c1,.,-,.,.
O=c1[nH]c2cc(C(F)(F)F)ccc2n1-c1cc(C(F)(F)F)ccc1O,59,-,.,.
COc1ccc(C2(CNC(=O)c3ccccc3[N+](=O)[O-])CCCC2)cc1OC,.,-,.,.
SMILES,Hsp90 block,BAP1 inh,Cdc25B inh,MKP-1 inh
Cc1ccc(S(=O)(=O)N2CCC(C(=O)N[C@@H](C)C(=O)Nc3ccc4c(c3)OCO4)CC2)cc1,65,-,-,-
COc1ccccc1N1CCN(CC(O)COc2ccc(C(C)C)c(C)c2)CC1 (centres undefined),.,-,.,.
COc1cc(-c2cc(C(F)(F)F)n3ncc(C(=O)Nc4ccc(Cl)cc4)c3n2)cc(OC)c1OC,.,-,.,.
O=C1c2ccccc2C(Nc2ccc3c(c2)OCO3)N1Cc1ccc2c(c1)OCO2 (centres undefined),51,-,-,-
Cc1cc(NCc2ccccc2)nc(-c2ccccc2O)n1,-,-,-,-
CC(C)CCNC(=O)C1CCN(c2nc3ccccc3o2)CC1,-,-,71,-
COc1ccc(N(CC(=O)Nc2ccc(OC)c(Cl)c2)S(=O)(=O)c2c(C)noc2C)cc1,-,-,-,-
Cc1nc2ccc3nc(NC(=O)c4ccc(C#N)cc4)sc3c2s1,.,-,.,.
CCCc1cc(-c2[nH]ncc2-c2ccc3c(c2)OCCCO3)c(O)cc1O,78,-,-,-
COc1ccc(NCc2cc3ccccc3[nH]c2=O)cc1,-,-,-,-
